# H9c2 protect: modulators protecting cardiomyocytes from myocardial damage | protection from H2O2 cell death, % at 20 µM | actives 0.63% (n = 360,000) | H9c2 cardiomyocytes, H2O2 injury protection, ATPLite, 2 h;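 active = compounds giving at least 50% protection of heart cells from peroxide-induced death in the single-dose screen, raw or plate-pattern-corrected value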;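 note: 0% = DMSO wells with peroxide and 100% = DMSO wells without peroxide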
# PHOSPHO1 block: PHOSPHO1 (human) inhibition; inhibition, % at 13.3 µM; actives 1.1% (n = 290,000); recombinant PHOSPHO1, absorbance phosphatase assay; Q8TCT1; AID 1565; in the data active = inhibition above about 60%
# Target sequence (Q8TCT1 whole entry, looked up): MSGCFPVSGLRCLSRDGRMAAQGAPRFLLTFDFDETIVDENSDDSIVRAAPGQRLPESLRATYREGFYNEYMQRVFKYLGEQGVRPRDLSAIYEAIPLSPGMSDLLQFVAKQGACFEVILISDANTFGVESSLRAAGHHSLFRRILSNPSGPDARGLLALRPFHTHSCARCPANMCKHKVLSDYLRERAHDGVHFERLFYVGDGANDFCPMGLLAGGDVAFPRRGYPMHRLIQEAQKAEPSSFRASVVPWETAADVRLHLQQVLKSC
# ALR H2O2 inh: inhibitors of human sulfhydryl oxidase ALR. actives 3.8% (n = 290,000). purified ALR, DTT oxidation, H2O2 HRP-luminol luminescence. P55789. inhibition, % (concentration not given with the values);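 active = mean replicate inhibition above about 79%, with every replicate also reaching it, limit read from the data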
# Target sequence (P55789 whole entry, looked up): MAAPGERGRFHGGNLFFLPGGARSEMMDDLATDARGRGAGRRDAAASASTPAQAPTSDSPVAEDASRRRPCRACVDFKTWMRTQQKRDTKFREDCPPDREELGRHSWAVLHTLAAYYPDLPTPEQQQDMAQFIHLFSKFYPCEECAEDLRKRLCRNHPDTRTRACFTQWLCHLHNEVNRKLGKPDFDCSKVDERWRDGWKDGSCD
# PfG6PD inh: PfG6PD (Plasmodium falciparum) enzyme inhibition. PfGluPho enzyme, NADPH resazurin-diaphorase fluorescence. inhibition, % at 20 µM. actives 0.78% (n = 350,000);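 active = inhibition reaching at least a set limit at 20 µM in the primary screen, cut at about 59% in these data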;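 note: 0% = DMSO wells with substrate and 100% = DMSO wells lacking glucose-6-phosphate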
# PfM18AAP inh: PfM18AAP enzyme inhibition. recombinant PfM18AAP, H-Glu-NHMec fluorogenic cleavage. inhibition, % at 7.35 µM. actives 1.2% (n = 290,000). AID 1822;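 active = inhibition above the campaign mean inhibition over all tested compounds plus 3 SD, cut at about 28% in these data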;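 note: 0% = plate median of test compound wells and 100% = 2 mM ZnCl2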
# PfGluPho conf: confirmation of Plasmodium falciparum G6PD inhibitors; shares compounds with PfG6PD inh; recombinant PfGluPho, NADPH-diaphorase-resazurin fluorescence; inhibition, % at 20 µM; actives 34% (n = 2,400); AID 504753;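 active = inhibition of at least 50% at 20 µM in any single replicate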;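 note: 0% = DMSO with substrate and 100% = DMSO lacking glucose-6-phosphate substrate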
# Diaph ctr 10uM: counter-screen for P. falciparum G6PD inhibitors: diaphorase inhibitors, oxidizers; shares compounds with PfG6PD inh; diaphorase-coupled resazurin reduction, fluorescence, NADPH 10 uM; inhibition, % at 20 µM; actives 39% (n = 820);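 active = average inhibition reaching 50% or more with the compound at 20 µM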;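 note: resorufin red fluorescence formed as diaphorase reduces resazurin using NADPH; 0% = DMSO with enzyme and 100% = DMSO without enzyme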
# Diaphorase 30uM: inhibits diaphorase or oxidizes, flagging false PfG6PD hits. actives 29% (n = 820). Diaphorase/resazurin coupled assay, resorufin fluorescence, 30 uM NADPH. inhibition, % at 20 µM. AID 504863. shares compounds with PfG6PD inh;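 active = inhibition averaging 50% or more, tested at 20 µM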;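 note: 0% = DMSO with enzyme and 100% = DMSO wells lacking diaphorase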
# Starred values were filed as active, the others as inactive; u = inconclusive; x = no result shown; ! = repeats disagree. Rows were chosen to be rich in hits. Some 5.6% of all compounds tested hit in one or more screens of this group.
SMILES,H9c2 protect,PHOSPHO1 block,ALR H2O2 inh,PfG6PD inh,PfM18AAP inh,PfGluPho conf,others
O=C1C=CC(=O)N1c1ccc2c(c1)C(NC(=O)C(F)(F)F)c1ccccc1-2 (stereo not given),-11,x,x,98*,x,51*,Diaph ctr 10uM=-40;Diaphorase 30uM=-30
O=C(CNc1ccccc1)c1ccc([N+](=O)[O-])cc1,0,16,-10,64*,19,2,
CCCCOc1cc(NCc2ccccc2)c2ncn(C(C)C)c2c1,-18,x,-15,73*,x,31,
Cc1cc(C)cc(NS(=O)(=O)CCCS(=O)(=O)Nc2cc(C)cc(C)c2)c1,-19,x,x,-2,x,x,
Cc1cc(C)c(Nc2n[nH]c(=S)s2)cc1C,-7,x,x,67*,x,28,
CC(C)(C)C(=O)CNCC(=O)C(C)(C)C,1,17,-6,-21,2,x,
COc1c2ccoc2c(OCC=C(C)C)c2oc(=O)ccc12,-3,-1,-6,68*,-1,54*,Diaph ctr 10uM=18;Diaphorase 30uM=29
CC(=O)Nc1ccc(S(=O)(=O)NNC(=O)COc2cccc(C)c2)cc1,4,49,72,44,2,x,
Cc1nnc(SCC(=O)c2cc(C)n(-c3ccc4c(c3)OCO4)c2C)s1,-18,92*,-23,98*,22,69*,Diaph ctr 10uM=56*;Diaphorase 30uM=42
CCN1C=C(Cc2ccccc2C)C2=C(C1)C(c1ccccc1C)C(C#N)=C(N)O2 (stereo not given),-4,42,-56,5,-5,x,
Cc1ccc(-c2nnc(Sc3nc4ccccc4o3)c3ccccc23)cc1,-11,-10,3,-2,-12,x,
COc1ccccc1-c1n[nH]c(=S)n1Cc1ccco1,x,32,7,x,14,x,
Cc1occc1C(=O)NNC(=O)Nc1ccc(Cl)c(Cl)c1,-4,13,3,1,23,x,
CC(=O)NC(Cc1ccc(C)cc1)C(=O)NC1CCN(C(=O)NCc2ccccc2)CC1 (stereo not given),7,18,x,-4,-3,x,
CC(C)C(C(=O)Nc1ccccc1)N1C(=O)c2ccccc2C1=O (stereo not given),0,-24,-7,0,9,x,
Cc1ccc(/C=C/C(=O)NCCc2ccccc2)o1,9,39,14,75*,-70,15,
Cc1[nH]c2ccccc2c1C1=CC(=O)C=CC1=O,-28,x,x,129*,x,114*,Diaph ctr 10uM=93*;Diaphorase 30uM=53*
Cc1ccc2cccc(Oc3ccc([N+](=O)[O-])cc3[N+](=O)[O-])c2n1,-2,-2,-4,121*,-2,91*,Diaph ctr 10uM=94*;Diaphorase 30uM=80*
NC(CSC(c1ccccc1)(c1ccccc1)c1ccc2c(c1)OCO2)C(=O)O (stereo not given),-6,x,x,-15,x,x,
CCOC(=O)C(C)On1c(-c2ccccc2)nc2ccc([N+](=O)[O-])cc21 (stereo not given),-12,1,97*,62*,5,-10,
COc1ccc(C(=O)Nc2sc3c(c2C(=O)O)CC(C)(C)OC3)cc1,9,0,8,91*,4,48*,Diaph ctr 10uM=40;Diaphorase 30uM=45
COc1ccc(NC(=O)CSc2nnc(-c3cccc(O)c3)o2)cc1,-3,10,x,80*,-3,39,
CC1=C(C)C(=O)C(CCCCC#CCCCC#CCO)=C(C)C1=O,-16,16,x,89*,21,31,
CNC(=O)N(O)C1N(C)C(=O)N(Cc2ccccc2)C1(C)C (stereo not given),1,15,1,-19,7,x,
Cn1cc(C(CO)Cc2ccccc2)c2ccccc21 (stereo not given),-1,x,u,88*,x,40,
SMILES,H9c2 protect,PHOSPHO1 block,ALR H2O2 inh,PfG6PD inh,PfM18AAP inh,PfGluPho conf,others
CCc1ccc(NC(=O)c2ccc3ncsc3c2)cc1,x,6,x,x,5,x,
O=C(O)c1cc(Cl)n[nH]c1=O,0,x,x,x,x,x,
COc1ccc2[nH]c3c(C)c4ccncc4c(C)c3c2c1,2,20,45,60*,3,-23,
CC(CNc1ccccc1O)C(=O)O (stereo not given),6,-9,u,94*,15,70*,Diaph ctr 10uM=-4;Diaphorase 30uM=1
O=C(CSc1nc2ccccc2[nH]1)NC1CCCc2ccccc21 (stereo not given),0,8,-1,64*,-3,57*,Diaph ctr 10uM=42;Diaphorase 30uM=40
N#C/C(=C\c1cccc([N+](=O)[O-])c1)C(=O)NCc1ccc(Cl)cc1,-27,52,x,33,3,x,
Nc1ccn([C@@H]2O[C@H](CNCc3ccc(N4CCNCC4)cc3)[C@@H](O)[C@H]2O)c(=O)n1,16,x,x,7,x,x,
COc1ccccc1C=NN=C(NN=Cc1ccccc1OC)NN=Cc1ccccc1OC,-24,x,x,77*,x,29,
CN(Cc1ccccc1)S(=O)(=O)c1ccc2[nH]c(=O)ccc2c1,4,18,-6,-22,-4,x,
Oc1cccc(/C=N/Nc2ccc(Cl)nn2)c1,3,10,x,7,6,x,
CC(=O)Nc1ccc(S(=O)(=O)NC2(c3ccccc3)C(=O)N(C)C(=O)N(C)C2=O)cc1,3,x,x,1,x,x,
CCN(CC)CCn1c2c(c(SCC(=O)Nc3ccc(C)c(F)c3)nc1=O)CCC2,0,x,-404,4,x,x,
COc1cc(C)ccc1Oc1ccc([N+](=O)[O-])cc1,-16,x,x,63*,x,16,
O=C(Nc1cc(C(F)(F)F)ccc1N1CCOCC1)C1Cc2ccccc2CN1C(=O)c1ccco1 (stereo not given),-1,65*,-8,81*,-6,23,
COc1cccc(/C=N/NC(=O)CCC(=O)Nc2ccc(Br)cc2)c1,4,20,1,-1,-11,x,
O=[N+]([O-])c1ccc2c(c1)-c1ccccc1C2O (stereo not given),-8,x,x,114*,x,97*,Diaph ctr 10uM=37;Diaphorase 30uM=19
O=C(NC1CC2CCCC(C1)N2C(=S)NCCc1ccccc1)C1CC1 (stereo not given),-11,26,-1,-5,2,x,
C=CCSc1nc2sc3c(c2c(=O)n1CC)CCc1ccccc1-3,-6,87*,-20,84*,11,51*,Diaph ctr 10uM=-16;Diaphorase 30uM=-1
O=C(Sc1n[nH]c(=O)[nH]c1=O)c1ccccc1,-2,x,x,111*,x,93*,Diaph ctr 10uM=-8;Diaphorase 30uM=-9
CCc1cc2c(SCC(=O)N3CCCC3=O)ncnc2s1,-2,x,3,-11,x,x,
O=C(CSCc1ccccc1)N/N=C/c1ccccc1OCc1ccccc1,-6,6,-1,63*,5,-14,
Nc1nc(=S)c2[nH]cnc2[nH]1,11,x,10,34,x,x,
CCCC(=O)N1CCN(c2ccc(NC(=O)c3cccs3)cc2Cl)CC1,5,-3,-2,6,3,x,
